Measurements: PubChem BioAssay (Tox21)
Inconclusive results are not listed. Calls of active or inactive are those of the source. The call rests on the fitted dose curve; in most records, active means well fitted curve in the direction sought with a large enough effect in the repeat runs; inconclusive means weak or mixed curves; inactive means no such curve, though single readings can be large; an effect the other way counts as inactive or inconclusive.

Experiments:
[1] = qHTS RealTime-Glo MT Cell Viability Assay in HEK293 cells - 16 hour (AID 1224872); further: top concentration of the series differs between compounds; nearly all actives have a fitted effect of over 50% in size
Method in brief: (§1)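 Homogeneous bioluminescent viability format in HEK293 cells (600 cells/well). Following 5 h at 37 C/5% CO2, 23 nL compound was pintooled; the signal was measured repeatedly during 40 h incubation.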

[2] = qHTS RealTime-Glo MT Cell Viability Assay in HepG2 cells - 8 hour (AID 1224873); further: nearly all actives have a fitted effect of over 55% in size
Method in brief: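 HepG2 cells mixed with RealTime-Glo MT reagents (NanoLuc plus cell-permeant prosubstrate) were seeded at 600 cells/well, incubated 5 h at 37 C/5% CO2, then pinned with compounds in DMSO; nonlytic luminescence tracked viability during 40 h treatment.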

[3] = qHTS RealTime-Glo MT Cell Viability Assay in HEK293 cells - 40 hour (AID 1224874); settings: RealTime-Glo luminescence; max response: hits give low values; further: nearly all actives have a fitted effect of over 50% in size
Method in brief: (§2)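 600 HEK293 cells per well, dispensed already mixed with RealTime-Glo MT reagents. Compound dosing came 5 h later. The same wells were read for luminescence at 0, 8, 16, 24, 32 and 40 h of exposure at 37 C.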

[4] = A CellTox Green Cytotoxicity Assay to monitor cytotoxicity in HEK293 cells - 24 hour (AID 1224875); further: series mostly up to about 77 µM; nearly all actives have a fitted effect of over 45% in size
Method in brief: (§3)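 Dead-cell fluorescence measured kinetically: asymmetric cyanine dye, HEK293, 600 cells/well, 5 h settle, 23 nL cpd/DMSO, 37 C, reads 0–40 h every 8 h.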

[5] = A CellTox Green Cytotoxicity Assay to monitor cytotoxicity in HepG2 cells - 16 hour (AID 1224876); further: nearly all actives have a fitted effect of over 45% in size
Method in brief: (§4)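 First, HepG2 cells (600/well) mixed with reagent were plated; second, after 5 h at 37 C they received compounds via pintool; third, fluorescence was measured at 0 h through 40 h at 8 h intervals.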

[6] = qHTS RealTime-Glo MT Cell Viability Assay in HepG2 cells - 32 hour (AID 1224877); further: nearly all actives have a fitted effect of over 55% in size
Method in brief: (§5)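 Cell number in HepG2 cultures estimated from NanoLuc luminescence generated by metabolic reduction of a prosubstrate by living cells. The homogeneous, nonlytic format allowed repeated reads at 0, 8, 16, 24, 32 and 40 h of compound exposure.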

[7] = A CellTox Green Cytotoxicity Assay to monitor cytotoxicity in HepG2 cells - 24 hour (AID 1224878); further: nearly all actives have a fitted effect of over 45% in size
Method in brief: as §4

[8] = qHTS RealTime-Glo MT Cell Viability Assay in HEK293 cells - 0 hour (AID 1224880); further: top concentration of the series differs between compounds; nearly all actives have a fitted effect of over 45% in size
Method in brief: as §2

[9] = A CellTox Green Cytotoxicity Assay to monitor cytotoxicity in HEK293 cells - 32 hour (AID 1224881); further: nearly all actives have a fitted effect of over 40% in size
Method in brief: as §3

[10] = A CellTox Green Cytotoxicity Assay to monitor cytotoxicity in HepG2 cells - 0 hour (AID 1224882); further: nearly all actives have a fitted effect of over 35% in size
Method in brief: as §4

[11] = A CellTox Green Cytotoxicity Assay to monitor cytotoxicity in HepG2 cells - 32 hour (AID 1224883); further: nearly all actives have a fitted effect of over 50% in size
Method in brief: as §4

[12] = A CellTox Green Cytotoxicity Assay to monitor cytotoxicity in HEK293 cells - 8 hour (AID 1224884); further: nearly all actives have a fitted effect of over 35% in size
Method in brief: as §3

[13] = qHTS RealTime-Glo MT Cell Viability Assay in HepG2 cells - 16 hour (AID 1224885); further: nearly all actives have a fitted effect of over 50% in size
Method in brief: as §5

[14] = qHTS RealTime-Glo MT Cell Viability Assay in HEK293 cells - 24 hour (AID 1224886)
Method in brief: as §1

[15] = qHTS RealTime-Glo MT Cell Viability Assay in HEK293 cells - 8 hour (AID 1224887)
Method in brief: as §2

[16] = A CellTox Green Cytotoxicity Assay to monitor cytotoxicity in HEK293 cells - 16 hour (AID 1224888); further: nearly all actives have a fitted effect of over 35% in size
Method in brief: as §3

[17] = qHTS RealTime-Glo MT Cell Viability Assay in HepG2 cells - 0 hour (AID 1224889); further: nearly all actives have a fitted effect of over 50% in size
Method in brief: as §5

[18] = A CellTox Green Cytotoxicity Assay to monitor cytotoxicity in HepG2 cells - 8 hour (AID 1224890); further: nearly all actives have a fitted effect of over 45% in size
Method in brief: as §4

[19] = qHTS assay to identify small molecule antagonists of the estrogen receptor alpha (ER-alpha) signaling pathway using the BG1 cell line in the presence of 0.1 nM 17-beta-estradiol - cell viability counter screen (AID 1259241); further: nearly all actives have a fitted effect of over 40% in size
Method in brief: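 Live-cell protease activity (CellTiter-Fluor fluorescence, 30 min) was read in the same wells after VM7Luc4E2 cells had been exposed to compounds with 0.1 nM 17beta-estradiol for 22 hr at 37C.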

[20] = A CellTox Green Cytotoxicity Assay to monitor cytotoxicity in HepG2 cells - 40 hour (AID 1224879); further: nearly all actives have a fitted effect of over 40% in size
Method in brief: as §4
On the % scale 0 is the no-effect control and ±100 the full control effect.

NCC1CCCC(CN)C1 (stereo not given)
inactive: Potency [1] | Potency [2] | max response [3] -13.1% | Potency [4] | Potency [5] | Potency [6] | Potency [7] | Potency [8] | Potency [9] | Potency [10] | Potency [11] | Potency [12] | Potency [13] | Potency [14] | Potency [15] | Potency [16] | Potency [17] | Potency [18] | Potency [19]

CC(=O)N(c1onc(C)c1C)S(=O)(=O)c1ccc(N)cc1
inactive: Potency [1] | Potency [2] | max response [3] 4.86% | Potency [4] | Potency [5] | Potency [6] | Potency [7] | Potency [8] | Potency [9] | Potency [10] | Potency [11] | Potency [12] | Potency [13] | Potency [14] | Potency [15] | Potency [16] | Potency [17] | Potency [18] | Potency [19]

CCCc1c(OCCCOc2ccc(OCC(=O)O)cc2)ccc(C(C)=O)c1O
inactive: Potency [1] | Potency [2] | max response [3] -7.6% | Potency [4] | Potency [5] | Potency [6] | Potency [7] | Potency [8] | Potency [9] | Potency [10] | Potency [11] | Potency [12] | Potency [13] | Potency [14] | Potency [15] | Potency [16] | Potency [18]

O=C(O)c1cccnc1C(=O)O
inactive: Potency [1] | Potency [2] | max response [3] -1.78% | Potency [4] | Potency [5] | Potency [6] | Potency [7] | Potency [20] | Potency [8] | Potency [10] | Potency [11] | Potency [12] | Potency [13] | Potency [16] | Potency [17] | Potency [18] | Potency [19]

CCCCCCOC(=O)C(C)C
inactive: Potency [1] | Potency [2] | max response [3] 6.06% | Potency [4] | Potency [5] | Potency [6] | Potency [7] | Potency [20] | Potency [8] | Potency [10] | Potency [11] | Potency [12] | Potency [13] | Potency [14] | Potency [15] | Potency [16] | Potency [17] | Potency [18]

C=C(C)C(=O)OCCOC(=O)CC(C)=O
inactive: Potency [1] | Potency [2] | max response [3] 1.19% | Potency [4] | Potency [5] | Potency [6] | Potency [7] | Potency [20] | Potency [8] | Potency [10] | Potency [11] | Potency [12] | Potency [13] | Potency [15] | Potency [16] | Potency [17] | Potency [18]

C[Si]1(C)O[Si](C)(C)O[Si](C)(C)O1
inactive: Potency [1] | Potency [2] | max response [3] 0.932% | Potency [4] | Potency [5] | Potency [6] | Potency [7] | Potency [20] | Potency [8] | Potency [10] | Potency [11] | Potency [12] | Potency [13] | Potency [14] | Potency [16] | Potency [17] | Potency [18] | Potency [19]
